In assay [1] the test system is PRMT1 (protein arginine N-methyltransferase 1). Kind of assay: PRMT1 binders on small-molecule microarrays, primary screen, biochemical, small-molecule microarray, 635 nm fluorescence (AID 1088).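 Note: binding of Prmt1 protein to compounds spotted on small-molecule microarray slides.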 As to conditions: small-molecule microarray binding, higher = more signal.
Assay [2] in a line: yeast growth modulation, basal conditions, primary screen, YJM789 clinical isolate, OD600, 24 h (AID 1089).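 Note: growth of clinical yeast isolate S. cerevisiae YJM 789 seeded 1000 cells per well; test concentration not given here.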 As to conditions: S. cerevisiae YJM789 growth, higher = more signal, called active from +8 up or from −8 down.
Assay [3] can be described thus: fission yeast growth modulation, primary screen, strain 972, OD600, 24 h, no modulator (AID 1090).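 Note: basal condition with compound alone and no growth modifier present; test concentration not given here.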 As to conditions: S. pombe 972 growth, higher = more signal, called active from +8 up or from −8 down.
Assay [4] can be described thus: S. cerevisiae growth modulation with rapamycin, primary screen, strain BY4716, OD600, 96 h (AID 1091). Note: test concentration not given here. Conditions: higher = more signal, called active from +8 up or from −8 down.
Assay [5] addresses Torsin-1A-interacting protein 2 (Homo sapiens) (UniProt Q8NFQ8). The assay can be described thus: LULL1 binders on small-molecule microarray, primary screen, cell lysate, human LULL1 lysate, 635/667 nm fluorescence (AID 1092).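 Note: probe is lysate of COS7 cells overexpressing human LULL1; score merges per-feature 667 nm fluorescence with signal-to-noise.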 As to conditions: hLULL1 lysate binding, 635 nm fluorescence, higher = more signal.
Assay [6] can be described thus: E. coli growth modulation, two-sided OD650, primary screen, E. coli filamentation project, strain DRC41, 24 h (AID 1093).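 Note: MC1000 strain lacking acrAB efflux and sulA so SOS filamentation is blocked; test concentration not given here.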 Conditions: OD650, 24 h, higher = more signal, called active from +8 up or from −8 down.
The nature of assay [7]: small-molecule microarray binders of probe aLefty2, primary screen, biochemical, biotinylated probe, 635/667 nm fluorescence (AID 1094).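 Note: score merges spot fluorescence near 667 nm with spot signal-to-noise ratio.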 As to conditions: higher = more signal.
Assay [8] concerns Noggin (protein binding on small-molecule microarray). Kind of assay: Noggin binders on small-molecule microarray, primary screen, biochemical, 635/667 nm fluorescence (AID 1095).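 Note: score merges 667 nm feature fluorescence with signal to noise over triplicate slides.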 Conditions: 635 nm fluorescence, higher = more signal.
Assay [9] has as its target Neurogenic locus notch homolog protein 3 (Homo sapiens) (UniProt Q9UM47). Kind of assay: NOTCH3 binders on small-molecule microarray, primary screen, biochemical, 635/667 nm fluorescence (AID 1096). Conditions: NOTCH3 binding, 635 nm fluorescence, higher = more signal.
The nature of assay [10]: small-molecule microarray binders of probe aEGFR, primary screen, biochemical, biotinylated probe, 635/667 nm fluorescence (AID 1097).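 Note: probe is a biotinylated anti-EGFR antibody binding compounds printed on slides; score combines fluorescence near 667 nm and signal to noise of each spot.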 Conditions: higher = more signal.
Assay [11] deals with Plasmodium falciparum Sir2 (PF13_0152, Sir2A). Kind of assay: pfSir2 binders on small-molecule microarrays, primary screen, biochemical, small-molecule microarray, 635 nm fluorescence (AID 1098).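 Note: score merges spot fluorescence intensity with its signal-to-noise ratio.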 Conditions: small-molecule microarray binding, fluorescence 635 nm; higher = more signal.
Assay [12] is described as follows: small-molecule microarray binders of probe aDKK1, primary screen, biochemical, biotinylated probe, 635/667 nm fluorescence (AID 1099).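 Note: score merges 667nm spot fluorescence with signal to noise across triplicate slides; reference of the scale not given here.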 Conditions: higher = more signal.
A short description of assay [13]: small-molecule microarray binders of probe aCHRDL2, primary screen, biochemical, biotinylated probe, 635/667 nm fluorescence (AID 1100). As to conditions: higher = more signal.
The nature of assay [14]: splicing luciferase reporter signal modulators, primary screen, spliceosome inhibition project, cell-based, HEK293, splice +/- reporter (AID 1101).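 Note: HEK293 cells carrying a splicing-competent luciferase reporter gene; test concentration not given here.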 As to conditions: luminescence, 24 h, higher = more signal, called active from +8 up or from −8 down.
In assay [15] the target is Fibroblast growth factor 10 (Homo sapiens) (UniProt O15520). The assay can be described thus: FGF10 binders on small-molecule microarrays, primary screen, biochemical, small-molecule microarray, 635 nm fluorescence (AID 1102). Conditions: FGF10 binding, fluorescence 635 nm, higher = more signal.
The test system of assay [16] is glycogen synthase kinase-3 (GSK3A per assay name; protocol says GSK3B). The assay can be described thus: GSK3 binders on small-molecule microarrays, primary screen, biochemical, small-molecule microarray, 635 nm fluorescence, GSK3A (AID 1103). Note: the record names both GSK3A and GSK3B. As to conditions: small-molecule microarray binding, fluorescence 635 nm; higher = more signal.
The target in assay [17] is Epidermal growth factor receptor (Homo sapiens) (UniProt P00533). Kind of assay: EGFR binders on small-molecule microarrays, primary screen, biochemical, small-molecule microarray, 635 nm fluorescence (AID 1104).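 Note: score merges 667 nm emission intensity with spot signal to noise over triplicate slides.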 As to conditions: EGFR binding, higher = more signal.
The target of assay [18] is Follistatin-related protein 3 (Homo sapiens) (UniProt O95633). The assay can be described thus: FSTL3 binders on small-molecule microarrays, primary screen, biochemical, small-molecule microarray, 635 nm fluorescence (AID 1105).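 Note: score merges emission near 667 nm and signal to noise per printed spot across three slides.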 As to conditions: FSTL3 binding, higher = more signal.
Assay [19] concerns the target Dickkopf-related protein 1 (Homo sapiens) (UniProt O94907). Kind of assay: DKK1 binders on small-molecule microarrays, primary screen, biochemical, small-molecule microarray, 635 nm fluorescence scan (AID 1106).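 Note: score merges emission near 667 nm with signal to noise over three replicate slides.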 Conditions: DKK1 binding, higher = more signal.
The test system of assay [20] is Inhibin beta A chain (activin A). Kind of assay: INHBA (activin A) binders on microarrays, primary screen, biochemical, small-molecule microarray, 635 nm fluorescence scan (AID 1107).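 Note: mouse activin A protein probed at 4.33 µg/mL on printed slides; score merges bound-protein fluorescence near 667 nm with spot signal-to-noise.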 As to conditions: small-molecule microarray binding, higher = more signal.

Activity calls are given as the source filed them.

Neurogenic locus notch homolog protein 3 (Homo sapiens), sequence (Q9UM47 whole entry, looked up): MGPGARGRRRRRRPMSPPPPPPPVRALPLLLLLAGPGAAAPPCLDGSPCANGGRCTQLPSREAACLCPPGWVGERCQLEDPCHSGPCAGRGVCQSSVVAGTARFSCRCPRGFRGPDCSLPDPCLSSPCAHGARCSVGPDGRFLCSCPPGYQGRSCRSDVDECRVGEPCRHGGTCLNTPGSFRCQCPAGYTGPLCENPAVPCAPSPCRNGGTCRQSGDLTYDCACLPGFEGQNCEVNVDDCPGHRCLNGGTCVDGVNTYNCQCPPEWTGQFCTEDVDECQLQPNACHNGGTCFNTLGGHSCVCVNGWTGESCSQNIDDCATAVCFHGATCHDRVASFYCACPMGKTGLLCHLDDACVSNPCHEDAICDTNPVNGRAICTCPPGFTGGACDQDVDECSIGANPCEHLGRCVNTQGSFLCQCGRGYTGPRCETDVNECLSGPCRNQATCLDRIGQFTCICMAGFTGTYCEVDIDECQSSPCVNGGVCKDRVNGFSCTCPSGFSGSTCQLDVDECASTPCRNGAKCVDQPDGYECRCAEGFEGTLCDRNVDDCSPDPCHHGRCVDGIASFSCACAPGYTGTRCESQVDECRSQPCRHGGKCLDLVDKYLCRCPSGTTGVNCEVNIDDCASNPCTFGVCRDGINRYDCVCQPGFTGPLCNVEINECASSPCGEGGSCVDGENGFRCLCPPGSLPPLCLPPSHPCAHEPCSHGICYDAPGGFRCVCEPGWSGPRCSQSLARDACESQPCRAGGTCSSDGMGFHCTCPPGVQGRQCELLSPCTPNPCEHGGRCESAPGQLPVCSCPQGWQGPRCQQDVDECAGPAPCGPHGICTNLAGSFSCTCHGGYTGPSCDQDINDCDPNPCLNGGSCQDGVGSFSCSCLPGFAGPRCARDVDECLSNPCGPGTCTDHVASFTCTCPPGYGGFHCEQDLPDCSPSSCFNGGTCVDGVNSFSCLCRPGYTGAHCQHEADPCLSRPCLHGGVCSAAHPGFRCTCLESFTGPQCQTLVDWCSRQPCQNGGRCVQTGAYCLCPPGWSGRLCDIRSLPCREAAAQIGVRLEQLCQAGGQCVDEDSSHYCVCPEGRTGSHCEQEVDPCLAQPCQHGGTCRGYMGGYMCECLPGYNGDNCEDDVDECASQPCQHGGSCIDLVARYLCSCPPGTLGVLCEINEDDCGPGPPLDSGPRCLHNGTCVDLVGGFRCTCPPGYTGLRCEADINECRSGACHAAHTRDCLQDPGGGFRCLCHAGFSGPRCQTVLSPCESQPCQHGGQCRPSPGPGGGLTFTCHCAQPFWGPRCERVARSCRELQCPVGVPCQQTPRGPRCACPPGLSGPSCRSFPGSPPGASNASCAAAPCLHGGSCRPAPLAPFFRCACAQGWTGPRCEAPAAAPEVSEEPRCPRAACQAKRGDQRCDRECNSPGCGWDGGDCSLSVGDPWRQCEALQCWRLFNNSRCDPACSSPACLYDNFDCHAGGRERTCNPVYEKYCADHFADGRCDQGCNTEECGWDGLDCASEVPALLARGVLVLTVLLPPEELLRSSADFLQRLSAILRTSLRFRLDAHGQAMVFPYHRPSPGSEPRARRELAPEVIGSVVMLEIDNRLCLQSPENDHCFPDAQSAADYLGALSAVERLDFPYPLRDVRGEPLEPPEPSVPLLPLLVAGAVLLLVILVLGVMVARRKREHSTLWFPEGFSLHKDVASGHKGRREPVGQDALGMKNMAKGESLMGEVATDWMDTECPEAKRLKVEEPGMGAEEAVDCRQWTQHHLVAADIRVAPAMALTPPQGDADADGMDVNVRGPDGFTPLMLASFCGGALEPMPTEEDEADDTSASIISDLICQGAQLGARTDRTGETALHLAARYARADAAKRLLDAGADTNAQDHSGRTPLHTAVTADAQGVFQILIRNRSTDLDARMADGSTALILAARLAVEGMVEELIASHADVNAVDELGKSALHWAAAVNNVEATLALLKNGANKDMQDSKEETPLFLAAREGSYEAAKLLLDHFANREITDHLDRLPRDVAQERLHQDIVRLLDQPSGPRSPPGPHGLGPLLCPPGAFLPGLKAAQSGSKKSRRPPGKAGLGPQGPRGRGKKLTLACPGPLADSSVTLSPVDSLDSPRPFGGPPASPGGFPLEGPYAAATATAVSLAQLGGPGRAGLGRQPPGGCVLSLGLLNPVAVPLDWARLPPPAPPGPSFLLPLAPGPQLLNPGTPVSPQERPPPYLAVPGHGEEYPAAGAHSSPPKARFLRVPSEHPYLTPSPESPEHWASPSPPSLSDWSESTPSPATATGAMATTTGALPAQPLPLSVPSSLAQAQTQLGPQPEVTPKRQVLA
Fibroblast growth factor 10 (Homo sapiens), sequence (O15520 whole entry, looked up): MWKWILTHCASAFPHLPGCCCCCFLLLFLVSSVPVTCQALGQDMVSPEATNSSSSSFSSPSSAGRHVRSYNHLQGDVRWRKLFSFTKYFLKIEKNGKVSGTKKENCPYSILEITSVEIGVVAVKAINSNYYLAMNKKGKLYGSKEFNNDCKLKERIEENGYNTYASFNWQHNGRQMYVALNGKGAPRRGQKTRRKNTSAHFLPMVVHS
Dickkopf-related protein 1 (Homo sapiens), sequence (O94907 whole entry, looked up): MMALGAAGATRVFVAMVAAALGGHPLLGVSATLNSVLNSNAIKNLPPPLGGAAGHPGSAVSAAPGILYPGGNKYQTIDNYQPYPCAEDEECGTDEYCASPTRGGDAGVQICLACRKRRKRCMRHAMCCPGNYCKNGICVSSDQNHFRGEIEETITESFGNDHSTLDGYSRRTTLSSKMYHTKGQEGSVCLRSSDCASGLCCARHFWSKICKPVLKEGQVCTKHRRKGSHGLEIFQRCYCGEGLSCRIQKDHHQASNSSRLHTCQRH
Epidermal growth factor receptor (Homo sapiens), sequence (P00533 whole entry, looked up): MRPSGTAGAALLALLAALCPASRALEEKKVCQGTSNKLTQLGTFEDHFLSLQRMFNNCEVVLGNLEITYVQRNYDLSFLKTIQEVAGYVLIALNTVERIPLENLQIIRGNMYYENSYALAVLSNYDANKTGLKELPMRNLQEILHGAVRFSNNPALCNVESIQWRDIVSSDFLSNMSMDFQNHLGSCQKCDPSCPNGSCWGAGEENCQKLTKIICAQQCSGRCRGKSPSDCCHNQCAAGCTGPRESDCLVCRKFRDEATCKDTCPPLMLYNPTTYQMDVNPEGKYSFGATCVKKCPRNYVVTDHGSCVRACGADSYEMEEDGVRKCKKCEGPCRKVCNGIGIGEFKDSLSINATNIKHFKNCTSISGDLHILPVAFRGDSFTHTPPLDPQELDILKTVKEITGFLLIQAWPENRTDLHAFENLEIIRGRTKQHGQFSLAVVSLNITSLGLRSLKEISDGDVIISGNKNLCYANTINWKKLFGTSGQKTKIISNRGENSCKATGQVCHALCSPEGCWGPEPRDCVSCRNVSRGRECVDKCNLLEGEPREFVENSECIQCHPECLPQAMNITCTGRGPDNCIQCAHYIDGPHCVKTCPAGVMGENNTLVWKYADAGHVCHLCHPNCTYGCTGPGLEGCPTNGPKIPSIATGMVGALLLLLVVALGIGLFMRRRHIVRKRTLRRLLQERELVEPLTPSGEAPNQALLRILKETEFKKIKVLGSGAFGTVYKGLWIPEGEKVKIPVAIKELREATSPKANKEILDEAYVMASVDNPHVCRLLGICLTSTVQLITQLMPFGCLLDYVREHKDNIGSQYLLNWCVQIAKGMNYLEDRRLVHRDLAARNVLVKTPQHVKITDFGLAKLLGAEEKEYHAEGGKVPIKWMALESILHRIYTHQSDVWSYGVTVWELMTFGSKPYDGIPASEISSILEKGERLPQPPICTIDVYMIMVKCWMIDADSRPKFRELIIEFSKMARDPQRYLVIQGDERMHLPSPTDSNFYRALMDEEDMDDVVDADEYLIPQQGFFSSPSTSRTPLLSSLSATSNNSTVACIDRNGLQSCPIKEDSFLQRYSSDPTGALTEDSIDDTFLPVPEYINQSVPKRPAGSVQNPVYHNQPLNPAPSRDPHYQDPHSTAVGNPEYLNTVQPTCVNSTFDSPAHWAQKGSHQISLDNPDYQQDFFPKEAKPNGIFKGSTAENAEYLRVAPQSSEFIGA
Follistatin-related protein 3 (Homo sapiens), sequence (O95633 whole entry, looked up): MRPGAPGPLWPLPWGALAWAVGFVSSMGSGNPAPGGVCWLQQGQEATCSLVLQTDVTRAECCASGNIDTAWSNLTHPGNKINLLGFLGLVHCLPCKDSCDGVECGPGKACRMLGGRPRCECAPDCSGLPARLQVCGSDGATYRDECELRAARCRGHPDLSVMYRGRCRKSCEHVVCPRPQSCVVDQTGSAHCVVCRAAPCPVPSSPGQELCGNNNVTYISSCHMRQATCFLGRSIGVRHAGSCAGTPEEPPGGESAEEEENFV
Torsin-1A-interacting protein 2 (Homo sapiens), sequence (Q8NFQ8 whole entry, looked up): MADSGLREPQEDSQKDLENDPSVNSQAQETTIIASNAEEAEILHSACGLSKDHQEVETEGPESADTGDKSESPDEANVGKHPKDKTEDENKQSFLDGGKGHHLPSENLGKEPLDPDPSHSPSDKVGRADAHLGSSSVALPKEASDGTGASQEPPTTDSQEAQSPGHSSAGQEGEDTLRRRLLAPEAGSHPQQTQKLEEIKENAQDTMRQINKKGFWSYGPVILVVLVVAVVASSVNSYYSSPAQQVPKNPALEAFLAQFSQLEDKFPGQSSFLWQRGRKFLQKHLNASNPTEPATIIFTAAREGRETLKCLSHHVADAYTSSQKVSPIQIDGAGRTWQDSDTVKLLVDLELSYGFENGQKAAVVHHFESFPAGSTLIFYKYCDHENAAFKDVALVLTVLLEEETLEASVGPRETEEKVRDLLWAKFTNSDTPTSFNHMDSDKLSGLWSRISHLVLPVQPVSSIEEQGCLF

In the case of `COc1ccccc1CN1C(=O)c2ccccc2[C@](Cc2ccccc2I)(C(=O)NCCCN(C)C)[C@@H]1c1ccc(CO)cc1`, the composite z-score was 1.4 in assay [1]; 3.04 in assay [5]; -0.305 in assay [7]; 0.134 in assay [8]; 0.591 in assay [9]; -0.355 in assay [10]. Besides, the composite z-score is 1.2 in assay [11]; -0.556 in assay [12]; -0.376 in [13]; -0.0448 in [15]; 1.22 in assay [16]; 0.221 in [17]. Further, the composite z-score worked out at 0.158 in [18], 0.0393 in assay [19] and 0.545 in assay [20]. The z-score is 0.404 (inactive) in [2]; -20.1 (active) in assay [3]; -2.96 (inactive) in [4]; -5.17 (inactive) in [6]; -1.79 (inactive) in assay [14].

`C=CCC(OC(C)=O)[C@@H]1[C@@H](N(Cc2cc3ccccc3o2)C(=O)Cc2ccc(OC)cc2)c2cc(OCCCO)ccc2N1C(=O)Cc1ccc2ccccc2c1` (stereo not given in full): the composite z-score was -0.328 in assay [1]; 0.783 in [5]; -0.115 in assay [7]; -0.507 in assay [8]; -1.01 in assay [9]; -0.145 in assay [10]. Further, the composite z-score is -0.542 in assay [11]; -0.217 in assay [12]; 0.689 in [13]; -0.448 in assay [15]; -1.52 in assay [16]; -0.227 in [17]. The composite z-score is -0.471 in assay [18], -0.62 in assay [19] and 0.806 in assay [20]. Also, the z-score in assay [2] was 0.225 (inactive); in assay [3] it was 0.232 (inactive); in [4], 0.738 (inactive); in [6], -0.0576 (inactive); in assay [14] it was -0.475 (inactive).

With `CCN(CC)c1ccc(N2CC=CC34O[C@@H]5C=CCOC(=O)[C@@H]5[C@H]3C(=O)N(CCCO)[C@@H]4C2=O)cc1` (stereo not given in full), the composite z-score in assay [1] was 0.586; in [5] it was 1.57; in [7], -0.139; in [8], -0.927; in [9], -0.453; in assay [10], -0.188. Moreover, the composite z-score in assay [11] was 0.481; in assay [12], -0.464; in assay [13], 0.0573; in assay [15] it was -0.946; in assay [16], -1.11; in assay [17] it was -0.853. Moreover, the composite z-score in assay [18] is -0.69; in assay [19], -0.901; in [20] it was 1.65. Further, the z-score in assay [2] was -0.6 (inactive); in assay [3], -0.197 (inactive); in assay [4], -0.298 (inactive); in assay [6], 1.6 (inactive); in [14], -1.6 (inactive).

On to `[N-]=[N+]=NCc1ccccc1C[C@]1(C(=O)NCc2ccccc2)N=C(c2ccc(OCCCO)cc2)O[C@H]1c1ccccc1CN=[N+]=[N-]`, for which the composite z-score was 1.37 in assay [1]; 3.25 in [5]; -0.106 in assay [7]; -0.243 in [8]; 0.561 in [9]; 0.0506 in assay [10]. Further, the composite z-score in assay [11] was 1.03; in assay [12] it was 1.22; in assay [13], 0.889; in assay [15], -0.0516; in assay [16], 0.412; in assay [17], -0.253. The composite z-score in [18] is 0.0358; in assay [19], -0.726; in [20], 0.794. Also, the z-score is 1.27 (inactive) in [2]; 0.736 (inactive) in assay [3]; 22.6 (active) in assay [4]; 1.79 (inactive) in [6]; -1.33 (inactive) in [14].

On to `CCOC(=O)C1=CC[C@@H](c2ccccc2Cl)N(S(=O)(=O)c2ccc(C)cc2)[C@H]1c1cccc(OC)c1`, for which the composite z-score in assay [1] is 0.336; in [5], 1.84; in assay [7], -0.186; in assay [8], -0.0339; in assay [9] it was 0.506; in [10], -0.125. Moreover, the composite z-score in assay [11] is 0.662; in assay [12], -0.0972; in [13], -0.335; in assay [15], 0.331; in [16], 0.269; in assay [17], -0.055. The composite z-score in [18] was 0.536; in [19] it was -0.237; in assay [20], 0.406. Moreover, the z-score in [2] was 0.318 (inactive); in assay [3] it was 0.957 (inactive); in assay [4] it was 2.88 (inactive); in assay [6], -1.08 (inactive); in [14], 0.751 (inactive).

For the origin of these results see PubChem BioAssay.
